# Laboratory results from ChEMBL document CHEMBL1961873, “Compounds: GSK PKIS; Assays: Nanosyn kinase panel” (2012).
# Assays:
# [1] = molecular target: Tyrosine-protein kinase SYK (Homo sapiens) (UniProt P43405); settings: at 1 µM
# [2] = molecular target: T1, Tyrosine-protein kinase Tec (Homo sapiens) (UniProt P42680); settings: at 0.1 µM
# T1 sequence (whole entry): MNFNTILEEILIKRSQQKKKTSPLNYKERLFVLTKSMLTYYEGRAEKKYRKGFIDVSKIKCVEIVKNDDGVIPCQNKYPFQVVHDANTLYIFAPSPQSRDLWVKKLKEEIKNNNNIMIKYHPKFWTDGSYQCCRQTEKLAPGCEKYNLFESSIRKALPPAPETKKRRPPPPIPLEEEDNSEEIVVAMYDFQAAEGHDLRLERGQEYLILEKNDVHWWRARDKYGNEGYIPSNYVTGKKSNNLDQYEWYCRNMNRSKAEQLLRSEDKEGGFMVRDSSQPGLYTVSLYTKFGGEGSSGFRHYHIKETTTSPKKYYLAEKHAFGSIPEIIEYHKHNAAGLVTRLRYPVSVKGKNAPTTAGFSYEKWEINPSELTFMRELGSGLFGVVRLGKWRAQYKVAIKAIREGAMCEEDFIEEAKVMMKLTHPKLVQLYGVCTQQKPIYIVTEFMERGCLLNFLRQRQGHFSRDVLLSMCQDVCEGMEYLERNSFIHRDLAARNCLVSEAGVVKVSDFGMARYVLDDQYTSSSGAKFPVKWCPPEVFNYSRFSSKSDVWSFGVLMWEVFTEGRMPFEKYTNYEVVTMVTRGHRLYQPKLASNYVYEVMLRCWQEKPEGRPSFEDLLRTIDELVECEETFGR
# [3] = molecular target: T1, Tyrosine-protein kinase Tec (Homo sapiens); settings: at 1 µM
# [4] = molecular target: Angiopoietin-1 receptor (Homo sapiens) (UniProt Q02763); settings: at 0.1 µM
# [5] = molecular target: Angiopoietin-1 receptor (Homo sapiens) (UniProt Q02763); settings: at 1 µM
# [6] = molecular target: T2, Non-receptor tyrosine-protein kinase TNK1 (Homo sapiens) (UniProt Q13470); settings: at 0.1 µM
# T2 sequence (whole entry): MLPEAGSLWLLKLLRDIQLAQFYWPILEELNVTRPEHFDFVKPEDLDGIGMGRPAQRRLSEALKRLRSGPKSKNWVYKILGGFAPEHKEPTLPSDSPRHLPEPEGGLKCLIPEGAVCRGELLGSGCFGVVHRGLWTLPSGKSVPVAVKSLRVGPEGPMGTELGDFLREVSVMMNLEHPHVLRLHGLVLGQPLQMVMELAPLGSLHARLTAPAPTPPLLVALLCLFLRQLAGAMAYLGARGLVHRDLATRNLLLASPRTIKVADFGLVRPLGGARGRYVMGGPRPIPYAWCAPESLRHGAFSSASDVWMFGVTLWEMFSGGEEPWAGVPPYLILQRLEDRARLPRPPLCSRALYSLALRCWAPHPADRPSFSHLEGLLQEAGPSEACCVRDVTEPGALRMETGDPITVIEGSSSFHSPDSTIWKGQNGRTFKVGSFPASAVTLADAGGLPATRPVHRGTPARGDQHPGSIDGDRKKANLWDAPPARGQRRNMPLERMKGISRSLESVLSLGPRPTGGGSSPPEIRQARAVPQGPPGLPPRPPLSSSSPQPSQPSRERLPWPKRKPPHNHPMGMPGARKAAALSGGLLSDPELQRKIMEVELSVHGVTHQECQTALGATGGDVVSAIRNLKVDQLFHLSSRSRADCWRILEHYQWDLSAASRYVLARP
# [7] = molecular target: T2, Non-receptor tyrosine-protein kinase TNK1 (Homo sapiens); settings: at 1 µM
# [8] = molecular target: Activated CDC42 kinase 1 (Homo sapiens) (UniProt Q07912); settings: at 0.1 µM
# [9] = molecular target: Activated CDC42 kinase 1 (Homo sapiens) (UniProt Q07912); settings: at 1 µM
# [10] = molecular target: High affinity nerve growth factor receptor (Homo sapiens) (UniProt P04629); settings: at 0.1 µM;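 further: each value is a mean of replicate percent inhibition readings against TRKA kinase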
# Sequence of High affinity nerve growth factor receptor (Homo sapiens) (P04629 33-796 limits assumed): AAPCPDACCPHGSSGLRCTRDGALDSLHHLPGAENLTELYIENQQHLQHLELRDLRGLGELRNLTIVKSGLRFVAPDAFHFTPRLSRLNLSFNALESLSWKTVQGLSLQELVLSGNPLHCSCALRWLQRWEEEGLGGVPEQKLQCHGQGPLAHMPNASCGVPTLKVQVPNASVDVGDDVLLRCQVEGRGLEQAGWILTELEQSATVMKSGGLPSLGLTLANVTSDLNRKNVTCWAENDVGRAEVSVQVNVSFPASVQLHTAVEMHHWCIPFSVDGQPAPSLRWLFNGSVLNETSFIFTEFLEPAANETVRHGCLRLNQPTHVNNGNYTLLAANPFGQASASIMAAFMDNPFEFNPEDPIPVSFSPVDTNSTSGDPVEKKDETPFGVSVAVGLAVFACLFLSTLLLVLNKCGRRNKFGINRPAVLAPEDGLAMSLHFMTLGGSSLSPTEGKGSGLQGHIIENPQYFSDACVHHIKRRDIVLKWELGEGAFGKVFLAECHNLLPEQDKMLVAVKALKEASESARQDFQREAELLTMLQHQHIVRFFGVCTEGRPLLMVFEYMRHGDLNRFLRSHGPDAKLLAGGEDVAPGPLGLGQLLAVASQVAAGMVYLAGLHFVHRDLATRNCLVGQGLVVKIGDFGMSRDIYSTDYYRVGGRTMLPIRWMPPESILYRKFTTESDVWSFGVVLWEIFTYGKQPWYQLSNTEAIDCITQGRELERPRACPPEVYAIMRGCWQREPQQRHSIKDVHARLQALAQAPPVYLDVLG
# Sequence of Angiopoietin-1 receptor (Homo sapiens) (Q02763 whole entry): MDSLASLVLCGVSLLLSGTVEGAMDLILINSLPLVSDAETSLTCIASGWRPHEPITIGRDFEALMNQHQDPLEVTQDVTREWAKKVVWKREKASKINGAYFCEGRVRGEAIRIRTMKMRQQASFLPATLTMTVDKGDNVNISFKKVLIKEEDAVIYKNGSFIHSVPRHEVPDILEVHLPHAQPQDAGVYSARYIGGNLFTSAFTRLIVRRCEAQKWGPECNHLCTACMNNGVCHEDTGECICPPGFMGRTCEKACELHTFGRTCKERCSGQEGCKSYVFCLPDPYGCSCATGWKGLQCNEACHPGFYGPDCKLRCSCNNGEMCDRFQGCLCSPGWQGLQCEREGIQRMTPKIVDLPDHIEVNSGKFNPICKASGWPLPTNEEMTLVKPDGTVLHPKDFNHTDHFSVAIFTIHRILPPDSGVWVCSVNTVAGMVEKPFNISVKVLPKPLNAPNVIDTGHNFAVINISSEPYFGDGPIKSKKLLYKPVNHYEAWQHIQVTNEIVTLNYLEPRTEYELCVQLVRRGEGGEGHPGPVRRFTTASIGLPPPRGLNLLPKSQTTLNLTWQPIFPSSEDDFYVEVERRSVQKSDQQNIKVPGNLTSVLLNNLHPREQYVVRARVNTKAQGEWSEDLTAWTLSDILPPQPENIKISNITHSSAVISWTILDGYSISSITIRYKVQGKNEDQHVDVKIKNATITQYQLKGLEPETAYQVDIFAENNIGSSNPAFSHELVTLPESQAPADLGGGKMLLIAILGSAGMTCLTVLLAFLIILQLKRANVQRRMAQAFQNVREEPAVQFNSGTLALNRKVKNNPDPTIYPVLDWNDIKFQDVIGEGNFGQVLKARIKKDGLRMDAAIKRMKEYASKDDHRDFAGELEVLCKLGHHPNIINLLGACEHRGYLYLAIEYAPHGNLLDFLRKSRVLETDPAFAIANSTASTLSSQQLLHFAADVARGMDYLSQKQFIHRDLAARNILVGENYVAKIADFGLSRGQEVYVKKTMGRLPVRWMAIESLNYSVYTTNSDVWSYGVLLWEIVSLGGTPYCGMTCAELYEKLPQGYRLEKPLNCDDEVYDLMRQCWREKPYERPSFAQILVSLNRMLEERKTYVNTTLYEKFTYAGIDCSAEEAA
# Sequence of Activated CDC42 kinase 1 (Homo sapiens) (Q07912 whole entry, looked up): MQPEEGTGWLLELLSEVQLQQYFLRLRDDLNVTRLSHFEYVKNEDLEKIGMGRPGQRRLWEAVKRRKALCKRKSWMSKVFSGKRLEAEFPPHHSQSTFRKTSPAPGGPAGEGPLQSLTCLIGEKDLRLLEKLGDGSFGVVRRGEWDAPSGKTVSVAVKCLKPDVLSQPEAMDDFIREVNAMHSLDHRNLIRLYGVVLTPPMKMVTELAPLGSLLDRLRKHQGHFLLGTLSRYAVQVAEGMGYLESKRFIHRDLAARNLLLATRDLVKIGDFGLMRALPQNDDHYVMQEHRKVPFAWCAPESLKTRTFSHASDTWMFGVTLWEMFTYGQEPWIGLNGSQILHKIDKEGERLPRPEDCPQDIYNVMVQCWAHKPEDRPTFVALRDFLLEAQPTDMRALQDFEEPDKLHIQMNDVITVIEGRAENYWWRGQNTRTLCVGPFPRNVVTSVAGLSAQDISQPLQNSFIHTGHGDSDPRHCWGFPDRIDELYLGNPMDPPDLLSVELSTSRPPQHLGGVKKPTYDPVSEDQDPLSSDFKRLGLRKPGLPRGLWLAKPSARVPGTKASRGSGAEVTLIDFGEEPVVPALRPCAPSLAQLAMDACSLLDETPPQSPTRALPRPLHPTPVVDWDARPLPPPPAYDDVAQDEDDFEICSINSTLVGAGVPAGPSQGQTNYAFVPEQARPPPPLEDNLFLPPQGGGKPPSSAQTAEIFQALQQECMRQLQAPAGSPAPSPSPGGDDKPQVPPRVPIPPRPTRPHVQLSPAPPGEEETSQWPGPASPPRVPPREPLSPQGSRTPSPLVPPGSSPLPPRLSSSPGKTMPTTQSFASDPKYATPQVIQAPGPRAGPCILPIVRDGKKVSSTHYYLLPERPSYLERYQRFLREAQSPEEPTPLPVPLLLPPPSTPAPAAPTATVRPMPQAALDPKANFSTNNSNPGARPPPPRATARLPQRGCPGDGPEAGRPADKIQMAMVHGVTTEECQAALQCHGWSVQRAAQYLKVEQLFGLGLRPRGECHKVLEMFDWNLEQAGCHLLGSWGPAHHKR
Structure (SMILES),inhibition [1],inhibition [2],inhibition [3],inhibition [4],inhibition [5],inhibition [6],inhibition [7],inhibition [8],inhibition [9],inhibition [10]
Cc1ccc(C(=O)NC2CCC2)cc1-c1ccc(C(=O)NCC2CC2)cc1,0.85%,3.37%,2.28%,2.59%,1.2%,-0.31%,-1.43%,1.04%,1.08%,-0.6%
COc1ccc(-c2ccc3c(NC(=O)C4CC4)n[nH]c3n2)cc1,-2.02%,0.87%,2.47%,2.75%,5.88%,1.34%,12%,0.32%,1.42%,-0.67%
Fc1ccc(-c2nc3n(c2-c2ccncc2)CCS3)cc1,2.02%,0.9%,2.31%,3.17%,5.76%,1.24%,-1.81%,0.78%,0.1%,2.38%
COc1cc(Nc2ncc3c(C)nc(-c4cccc(Oc5ccccc5)c4)n3n2)cc(OC)c1OC,0.13%,2.22%,5.31%,1.33%,3.09%,4.56%,23.8%,0.46%,1.9%,2.69%
COc1cc(C)c(N(C)C(=O)CN(C)C)cc1Nc1nc(Nc2cccc(F)c2C(N)=O)c2cc[nH]c2n1,1.76%,-0.85%,1.07%,0.26%,2.24%,1.97%,6.22%,0.62%,0.64%,1.62%
O=C(Nc1ccc(Oc2ccc3[nH]c(NC(=O)c4ccccc4)nc3c2)cc1)Nc1cc(C(F)(F)F)ccc1F,-0.11%,4.86%,8.67%,9.81%,60.5%,4.53%,40%,0.59%,4.59%,5.99%
COc1ccc2cc(-c3c(-c4ccncc4)nc(-c4ccc(S(C)(=O)=O)cc4C)n3C)ccc2c1,0.26%,4.38%,5.26%,75%,78.7%,4.94%,29.3%,0.74%,3.77%,3.75%
CCN(CC)Cc1ccc(Nc2nccc(-c3cnn4ncccc34)n2)cc1,-0.45%,0.83%,3.21%,3.9%,12.2%,5.27%,32%,-0.16%,3.2%,2.7%
C[C@@H](Oc1cc(-n2cnc3ccc(OCC4CCN(C)CC4)cc32)sc1C(N)=O)c1ccccc1Cl,2.34%,6.45%,6.29%,4.83%,19.8%,7.13%,26.1%,3.05%,19.8%,1.86%
COc1ccc2ncn(-c3cc(O[C@H](C)c4ccccc4Cl)c(C(N)=O)s3)c2c1,-3.45%,-2.01%,0.84%,1.72%,7.48%,3.02%,24.1%,0.31%,1.16%,8.17%
Clc1ccc(CNc2nccc(-c3cnn4ncccc34)n2)cc1,1.6%,3.07%,7.34%,0.58%,4.03%,2.4%,14.8%,0.35%,3.23%,1.42%
Fc1ccc(-c2c(-c3ccncc3)nc3n2CCS3)cc1,1.49%,-1.67%,-0.75%,2.27%,4.78%,0.74%,2.59%,0.57%,1.01%,3.03%
CCc1nccc2c1nc(-c1nonc1N)n2CC,10.7%,1.47%,5.82%,2.53%,5.08%,0.71%,-5.44%,-0.52%,-0.83%,–
Cc1ccc(C(=O)NC(C)C)cc1-c1ccc(C(=O)NCC2CC2)cc1,-0.36%,-2.75%,-2.37%,-0.76%,-0.28%,-4.74%,-5.58%,-0.81%,0.35%,-0.37%
Nc1nccc(-c2c(-c3ccc(F)cc3)ncn2C2CCC(O)CC2)n1 (centres undefined),4.19%,-0.76%,5.34%,-0.11%,4.5%,-3.34%,8.33%,-0.32%,0.4%,0.87%
CN(c1ccc(NC(=O)Nc2c(Cl)cccc2Cl)cc1)c1ccnc(Nc2cccc(CS(C)(=O)=O)c2)n1,-9.25%,10.1%,21.4%,64.2%,72.1%,59.8%,84.1%,1.13%,4.21%,49.7%
CCc1cccc(CC)c1/C=C/c1cncc(C(=O)NC)c1,-0.49%,4.18%,7.25%,1.3%,3.17%,5.96%,10.2%,1.3%,2.37%,1.94%

Structure (SMILES),inhibition [1],inhibition [2],inhibition [3],inhibition [4],inhibition [5],inhibition [6],inhibition [7],inhibition [8],inhibition [9],inhibition [10]
CCS(=O)(=O)c1ccc(OC)c(Nc2ncc(-c3ccccc3Cl)o2)c1,4.5%,3.48%,5.03%,0.48%,7.52%,16.9%,67.2%,1.07%,3.27%,2.9%
Fc1ccc(-c2ncn(C3CCNCC3)c2-c2ccnc(Oc3ccc4c(c3)OCO4)n2)cc1,-5.42%,2.04%,5.37%,7.45%,12.3%,3.93%,7.31%,1.16%,1.77%,1.21%
O=C(Nc1n[nH]c2nc(-c3ccco3)ccc12)C1CC1,1.5%,1.47%,3.97%,5.28%,10.4%,0.16%,1.24%,-0.07%,0.93%,4.04%
NS(=O)(=O)c1ccc(N/N=C2\C(=O)Nc3ccc(C(=O)NCCCn4ccnc4)cc32)cc1,-1.66%,3.92%,10.5%,2.3%,5.99%,6.1%,16.5%,0.41%,3.98%,2.34%
C[C@@H](Oc1cc(-n2cnc3ccc(OC4CCN(C)CC4)cc32)sc1C(N)=O)c1ccccc1Cl,2.16%,2.27%,1.73%,7.19%,11.9%,3.41%,18.1%,-0.17%,1.13%,2.29%
O=C1NC(=O)C(c2cccc(Cl)c2)=C1Nc1ccc(Cl)c(C(=O)O)c1,-0.32%,3.38%,2.84%,1.75%,4.22%,0.16%,11%,0.78%,0.5%,0.94%
COc1cc2ncn(-c3cc(OCCc4ccccc4)c(C(N)=O)s3)c2cc1OC,-0.89%,2.52%,4.4%,3.5%,14.9%,2.85%,13.5%,0.78%,2.21%,1.42%
O=C1Nc2ccccc2/C1=C/Nc1ccc(-n2cncn2)cc1,-1.86%,3.72%,5.42%,0.76%,4.4%,2.41%,14%,0.63%,2.83%,6.94%
FC(F)(F)c1cccc(Nc2nccc(-c3cnn4nc(-c5ccccc5)ccc34)n2)c1,-6.97%,-0.76%,4.7%,0.12%,4.87%,1.51%,8.59%,0.76%,1.15%,-0.16%
CNC(=O)c1cncc(/C=C/c2c(C)cccc2C)c1,-0.51%,5.68%,38.2%,-0.16%,7.69%,0.82%,16.5%,0.76%,9.44%,3.36%
COc1cccc(/C=N/Nc2ncnc3c2cnn3-c2cccc(OC)c2)c1,0.04%,4.1%,4.79%,5.3%,4.37%,0.36%,3.79%,1.06%,3.32%,1.54%
COC(=O)Nc1nc2ccc(Sc3ccc(NC(=O)Nc4cc(C(F)(F)F)ccc4F)cc3)cc2[nH]1,-0.54%,3.34%,5.46%,21.1%,70.7%,2.15%,25.3%,0.06%,1.64%,62.7%
O=C1Nc2ccc(I)cc2C1=Cc1cc(Br)c(O)c(Br)c1,1.56%,7.04%,3.72%,4.71%,5.55%,22.7%,84.5%,0.67%,3.22%,2.97%
CS(=O)(=O)CCNCc1ccc(-c2ccc3ncnc(Nc4ccc(OCc5ccccc5)c(Br)c4)c3c2)o1,-5.01%,-2.31%,1.49%,0.77%,4.68%,0.59%,14.6%,-0.17%,1.61%,1.4%
COc1ccc2cc(-c3c(-c4ccncc4)nc(-c4ccc([S+](C)[O-])cc4C)n3C)ccc2c1 (centres undefined),0.6%,0.44%,0.84%,76.9%,82.2%,-3.02%,12.5%,-0.21%,0.9%,0.64%
CCc1ccc(Oc2nccc(-c3c(-c4ccc(F)cc4)ncn3C3CCNCC3)n2)cc1,2.45%,6.67%,4.84%,3.66%,4.41%,1.24%,0.88%,1.41%,2.2%,4.16%
O=C(Nc1n[nH]c2cc(-c3cc(F)ccc3F)ccc12)C1CC1,1.24%,2.72%,4.04%,3.35%,9.26%,1.68%,7.03%,-0.01%,-0.8%,3.75%
